# Experimental data from the antibiotic and cytotoxicity screens of Wong et al. (2023).
# Out of some 39,000 compounds screened, about 1,500 (3.8%) were called active. Only a selection was taken, and actives are over-represented in it overall.
# Tested on: HSkMC (human skeletal muscle cells)
# Experiment: cytotoxicity call (relative viability < 0.9)
# Settings: 10 µM
row,Structure (SMILES),cytotoxicity call
1,CC(C)CC#Cc1ccc2c(c1)O[C@@H](CN(C)S(=O)(=O)c1cccc(F)c1)[C@@H](C)CN([C@@H](C)CO)S2(=O)=O,inactive
2,C[C@H]1CN([C@@H](C)CO)C(=O)c2cccc(NC(=O)Nc3ccc(F)cc3)c2O[C@@H]1CN(C)Cc1ccc(Cl)c(Cl)c1,active
3,COc1ccc(S(=O)(=O)Nc2ccc3c(c2)CC(=O)N([C@H](C)CO)C[C@@H](C)[C@H](CN(C)C(=O)Nc2c(C)noc2C)O3)cc1,inactive
4,CC(C)(C)c1cccc(N)c1,inactive
5,COc1ccccc1S(=O)(=O)N[C@H]1C=C[C@H](CC(=O)N2CCN(C)CC2)O[C@@H]1CO,inactive
6,COCCCNC(=O)[C@@]1(Sc2ccc(C)cc2)CC(=O)N(Cc2ccccc2Cl)[C@@H]1c1ccc(CO)cc1,inactive
7,COc1ccc(S(=O)(=O)Nc2ccc3c(c2)C(=O)N([C@H](C)CO)C[C@@H](C)[C@@H](CN(C)Cc2ccc(C(F)(F)F)cc2)OCCCC[C@@H](C)O3)cc1,active
8,Cc1ccc(S(=O)(=O)N(C)C[C@@H]2OCCCC[C@H](C)Oc3ccc(NC(=O)CCCCCC(=O)Nc4ccccc4N)cc3C(=O)N([C@H](C)CO)C[C@@H]2C)cc1,inactive
9,C[C@H](CO)N1C[C@H](C)[C@@H](CN(C)Cc2ccncc2)Oc2c(NC(=O)C3CCOCC3)cccc2C1=O,inactive
10,COc1ccc(NC(=O)Nc2ccc3c(c2)C(=O)N([C@H](C)CO)C[C@@H](C)[C@@H](CN(C)Cc2ccc(Oc4ccccc4)cc2)O3)cc1,inactive
11,O=C1O[C@H](c2ccccc2)[C@H](c2ccccc2)N2[C@H]1[C@@H](C(=O)O)[C@]1(C(=O)Nc3ccc(C#CC4=CCCCC4)cc31)[C@H]2c1ccccc1OCCO,inactive
12,C[C@@H]1CN([C@H](C)CO)C(=O)Cc2cc(NC(=O)CCC(F)(F)F)ccc2O[C@H]1CN(C)Cc1ccc(Cl)c(Cl)c1,inactive
13,COc1ccc(-c2ccccc2)cc1NC(=O)c1ccc2nc(C)c(N(C)C(=O)CCc3ccccc3)n2c1,inactive
14,C[C@H]1CC=CC[C@@H](c2ccc3c(c2)OCO3)NC(=O)[C@H](Cc2ccccc2)N(C)C(=O)c2ccccc2O1,inactive
15,Cc1noc(C)c1S(=O)(=O)N(C)C[C@@H]1OCCCC[C@H](C)Oc2ccc(NC(=O)Nc3ccccc3)cc2C(=O)N([C@H](C)CO)C[C@H]1C,active
16,C[C@@H]1CCCCO[C@@H](CN(C)C(=O)Nc2ccc(C(F)(F)F)cc2)[C@@H](C)CN([C@H](C)CO)C(=O)c2cc(NC(=O)c3ccccc3)ccc2O1,inactive
17,C[C@H]1CCCCO[C@H](CN(C)Cc2ccccc2)[C@@H](C)CN([C@@H](C)CO)C(=O)c2cc(NC(=O)Nc3ccc(C(F)(F)F)cc3)ccc2O1,active
18,C[C@H](CO)N1C[C@H](C)[C@@H](CN(C)Cc2ccccc2)OCCCC[C@H](C)Oc2ccc(NC(=O)Nc3ccc(C(F)(F)F)cc3)cc2C1=O,active
19,CC(=O)N1Cc2cc(C(=O)NCc3cc(F)cc(F)c3)nc(-c3cccc(C4=CCCC4)c3)c2[C@H]1CCO,inactive
20,C[C@@H]1CN([C@@H](C)CO)C(=O)c2cc(NC(=O)Nc3ccc(F)cc3)ccc2O[C@@H](C)CCCCO[C@@H]1CN(C)C(=O)CCCN(C)C,inactive
21,C[C@H](CO)N1C[C@H](C)[C@H](CN(C)CC2CCCCC2)OCCCC[C@H](C)Oc2ccc(NC(=O)Nc3cccc4ccccc34)cc2C1=O,active

row,Structure (SMILES),cytotoxicity call
1,C[C@@H]1CCCCO[C@H](CN(C)C(=O)Nc2ccccc2)[C@@H](C)CN([C@H](C)CO)C(=O)c2cc(NC(=O)Nc3ccc(F)cc3)ccc2O1,inactive
2,O=C(NCCN1CCOCC1)[C@@H]1c2ccccc2C(=O)N(Cc2cc(C(F)(F)F)cc(C(F)(F)F)c2)[C@H]1c1ccc(CO)cc1,inactive
3,C[C@@H]1CN([C@H](C)CO)C(=O)c2cccc(NC(=O)c3ccc(-c4nccs4)cc3)c2O[C@H]1CN(C)C(=O)Nc1ccccc1,inactive
4,CN(C)CCCNC(=O)[C@@H]1[C@@H](CO)[C@@H]2Cn3c(ccc(-c4cccc(C(=O)N(C)C)c4)c3=O)[C@H]1N2,inactive
5,C[C@H](CO)N1C[C@H](C)[C@H](CN(C)Cc2ccccc2C(F)(F)F)OCc2ccccc2-c2c(n(C)c3ccccc23)C1=O,active
6,C[C@@H]1CN([C@@H](C)CO)C(=O)c2cc(NC(=O)NC3CCCCC3)ccc2O[C@@H]1CN(C)Cc1ccc(-c2ccccc2)cc1,active
7,C[C@@H]1CCCCO[C@H](CN(C)Cc2ccccc2)[C@H](C)CN([C@H](C)CO)C(=O)c2cc(NC(=O)Nc3ccc(F)cc3)ccc2O1,inactive
8,C[C@H](CO)N1C[C@H](C)[C@H](CN(C)CC2CCCCC2)OCCCC[C@H](C)Oc2ccc(NS(=O)(=O)c3ccc(Cl)cc3)cc2C1=O,inactive
9,C[C@H](CO)N1C[C@H](C)[C@@H](CN(C)Cc2ccc(C(F)(F)F)cc2)OCCCC[C@H](C)Oc2ccc(NS(=O)(=O)c3ccc(F)cc3)cc2C1=O,inactive
10,C[C@@H]1CN([C@@H](C)CO)C(=O)c2cccc(NS(C)(=O)=O)c2O[C@@H]1CN(C)Cc1ccc2c(c1)OCO2,inactive
11,O=C1N(Cc2ccccc2)Cc2ccccc2[C@H]2OC(c3ccc(OCCCO)cc3)=N[C@@]12Cc1ccccc1,inactive
12,Cc1cc(N)n(-c2nc(=O)c(C)c(C)[nH]2)n1,inactive
13,COc1ccc(S(=O)(=O)N(C)C[C@@H]2Oc3ccc(NS(C)(=O)=O)cc3CC(=O)N([C@H](C)CO)C[C@H]2C)cc1,inactive
14,COc1ccc(NC(=O)Nc2ccc3c(c2)C(=O)N([C@H](C)CO)C[C@@H](C)[C@@H](CN(C)Cc2ccc4c(c2)OCO4)OCCCC[C@@H](C)O3)cc1,inactive
15,C=CC[C@@H](CC(=O)N[C@H](CO)Cc1ccccc1)C(=O)NC[C@@H](OC(=O)[C@@H](CC=C)Cc1ccc(F)cc1)c1ccccc1,inactive
16,Cc1ccc(S(=O)(=O)Nc2ccc3c(c2)C(=O)N([C@@H](C)CO)C[C@H](C)[C@@H](CN(C)Cc2ccc(C(F)(F)F)cc2)OCCCC[C@H](C)O3)cc1,active
17,C[C@@H](NC(=O)C[C@H]1C=C[C@H](NC(=O)CN2CCOCC2)[C@H](CO)O1)c1ccccc1,inactive
18,COc1cc(C=CC(=O)N2CCCCCCC2)cc(OC)c1OC,inactive
19,COc1ccc(S(=O)(=O)Nc2ccc3c(c2)CC(=O)N([C@H](C)CO)C[C@H](C)[C@@H](CN(C)S(=O)(=O)c2ccccc2)O3)cc1,inactive
20,C[C@H]1CCCCO[C@@H](CN(C)S(=O)(=O)c2ccccc2)[C@@H](C)CN([C@@H](C)CO)C(=O)c2cc(NC(=O)Nc3ccc(C(F)(F)F)cc3)ccc2O1,inactive
